Screening data from PubChem BioAssay.
The list is not random: actives were taken first. Their share in the collection is about 5.7%.
DAX1 inh-1: DAX1 (NR0B1) inhibitors on StAR promoter, primary screen, cell-based, luminescence, SF-1 (NR5A1), full-length DAX-1. HEK293T StAR-luciferase reporter, SF-1/DAX-1 repression relief. hit rate 1.1% among 370,000. inhibition, % at 6.8 µM;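 active means inhibition above the mean over all tested compounds plus 3 SD, cut at about 3.6% in these data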;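 further: higher inhibition means more luminescence from relief of DAX-1 repression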
AHR act: AHR activators, primary screen, cell-based, luminescence, luciferase reporter, human. AHR-responsive luciferase reporter cells. activation, % at 5 µM. hit rate 2.5% among 320,000. AID 2796, 2010; in the data active means activation above about 47%
hcDAF12 agonist: H. contortus DAF-12 nuclear receptor activators, primary screen, cell-based, luminescence, HEK293, lit1-tk-luc reporter. activation, % at 6.8 µM. hit rate 1.4% among 370,000. HEK293 hcDAF-12 lit1-tk-luc reporter; 0% DMSO, 100% Δ7-dafachronic acid;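 active means activation above the mean of all tested compounds plus 3 SD, cut at about 5.5% in these data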
DAX1 inh-2: DAX1 (NR0B1) inhibitors, primary screen, cell-based, HEK293, Gal4-DAX1, luciferase luminescence. Nuclear receptor subfamily 0 group B member 1 (Homo sapiens), P51843. HEK293 Gal4-DAX1 luciferase reporter. inhibition, % at 6.75 µM. hit rate 0.99% among 340,000;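 active means inhibition above the mean over all tested compounds plus 3 SD, cut at about 4.2% in these data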;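 further: inhibition shows as a rise in luminescence from relieved DAX1 repression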
Target sequence (P51843 207-470 limits assumed): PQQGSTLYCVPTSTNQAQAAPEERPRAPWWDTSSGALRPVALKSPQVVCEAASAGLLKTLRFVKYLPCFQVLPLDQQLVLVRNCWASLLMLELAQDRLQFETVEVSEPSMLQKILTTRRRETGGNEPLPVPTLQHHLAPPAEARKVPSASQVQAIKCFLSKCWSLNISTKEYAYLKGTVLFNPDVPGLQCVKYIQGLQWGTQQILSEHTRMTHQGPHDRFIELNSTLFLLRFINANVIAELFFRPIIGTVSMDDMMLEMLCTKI
hgDAF-12 ag: H. glycines DAF-12 receptor agonists, primary screen, cell-based, luminescence, HEK293, GAL4 fusion, UAS-luciferase | activation, % at 6.8 µM | Nuclear hormone receptor DAF-12 (Heterodera glycines), GAL4 fusion | hit rate 1.8% among 370,000 | HEK293 GAL4-hgDAF12 UAS-luciferase reporter, agonist luminescence; normalized to butyrate control;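 active means activation above a cutoff set at the mean of all screened compounds plus 3 SD, cut at about 10% in these data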
ssDAF12 agonist: S. stercoralis DAF-12 nuclear receptor activators, primary screen, cell-based, luminescence, HEK293, GRIP1 co-expression, lit1-tk-luc | Nuclear hormone receptor DAF-12 (Strongyloides stercoralis) | HEK293 ssDAF-12/GRIP1 lit1-tk-luc reporter; % of 3 µM dafachronic acid response | activation, % at 6.8 µM | hit rate 1% among 370,000;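 active means activation above the mean over all tested compounds plus 3 SD, cut at about 0.9% in these data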
Each line names hits and unclear results; the compound was inactive in the other large screens.

Cc1ccc(N2CCN(c3ccc(NCc4nc5ccccc5n4C)cc3)CC2)cc1	AHR act 66
Cc1nc2nc(SCc3nc4ccccc4[nH]3)[nH]c2cc1Br	none (no result: DAX1 inh-2)
COc1ccc(CN=Cc2c(O)[nH]c3ccccc23)cc1	none
O=C(NNC(=O)c1sccc1-n1cccc1)c1cccs1	AHR act 47
CC(=O)Nc1ccc(S(=O)(=O)NCC2CCCO2)cc1 (configuration not stated)	DAX1 inh-2 5.1
CC(C)c1ccc(N=C2NN=C(c3cccs3)CS2)cc1	DAX1 inh-2 7.2
O=C(Nc1ncc2c(n1)-c1ccccc1CC2)C1CC1	AHR act 76
CC(C(=O)Nc1ccc(C(F)(F)F)cc1)N(C)CC(=O)N1CCN(Cc2ccccc2)CC1 (configuration not stated)	none
Cc1cc(Br)ccc1NC(=O)c1ccco1	none
Cc1ccc(Nc2nnc(SCC3CCCCO3)s2)cc1 (configuration not stated)	none
COC(=O)c1cc(NC(=O)/C=C/c2ccccc2)ccc1O	hgDAF-12 ag 11 (no result: DAX1 inh-2)
Cc1ccc(N(CC(=O)Nc2ccc(-c3nc4ccc(C)cc4s3)cc2)S(C)(=O)=O)cc1	DAX1 inh-1 4.4, hgDAF-12 ag 12, ssDAF12 agonist 0.9
CSc1ccccc1C(=O)N1CCOCC1	none
COc1ccc(N(CC(=O)NCCC2=CCCCC2)S(=O)(=O)c2ccccc2)cc1	none
COC(=O)/C=c1/sc2nc3ccccc3n2c1=O	none
Cc1ccc(N(C)S(=O)(=O)c2cccc(C(=O)N(C)Cc3cnn(-c4ccccc4)c3)c2)cc1	none (no result: AHR act)
CN(C)S(=O)(=O)Oc1cc(Cl)ccc1C(=O)Nc1ccc(F)cc1F	AHR act 74.0
CCC(NC(=O)c1ccccc1NC(=O)c1ccco1)C(=O)NNC(=O)c1ccncc1 (configuration not stated)	none (no result: DAX1 inh-2)
O=C(OCC(=O)N1CCNC1=O)c1ccccc1Cl	none (no result: AHR act)
Cc1cccc(N=c2c([N+](=O)[O-])nn(-c3ccc(Cl)cc3)n2O)c1	AHR act 62
COc1ccc(/C=N/Nc2ncnc3sc(C)c(C)c23)cc1	AHR act 62
O=C(O)c1c[nH]n2c(=S)ncnc12	none (no result: AHR act)
COc1ccc(OC)c(NC(=O)/C=C/c2ccccc2[N+](=O)[O-])c1	AHR act 71
COC(=O)c1cc(Br)c(=O)n(CCc2ccc(O)cc2)c1	none
CC(=O)CSc1nc(-c2cccs2)c(C#N)c(=O)[nH]1	none (no result: AHR act)
O=C(NCc1cccnc1)c1cc2nc(-c3cccs3)cc(C(F)(F)Cl)n2n1	none
CCn1c2ccccc2c2cc(NC(=O)COc3ccccc3OC)ccc21	AHR act 62.3
O=S1(=O)CCN(Cc2csc(-c3cccs3)n2)CC1	none
NNC(=O)c1ccc2c(c1)S(=O)(=O)NNC2=O	hgDAF-12 ag 11
CCOc1cc(N2CCOCC2)c(OCC)cc1NC(=O)c1[nH]c(C)c(C(C)=O)c1C	none
COc1cccc2cc(C(=O)c3ccccc3)oc12	none
O=C(NCCO)/C(=C/c1ccc2c(c1)OCO2)NC(=O)c1ccc(Br)cc1	DAX1 inh-2 4.5
C=CCNC(=O)CCc1nnc(C2(c3ccc(Cl)cc3)CCC2)o1	hgDAF-12 ag 12
N[C@@H](Cc1cc(I)c(O)c(I)c1)C(=O)O	none
O=C(N/N=C/c1cccnc1)c1cc(Br)ccc1O	hgDAF-12 ag 12
Cc1ccc(-n2c(O)c(/C=N/c3ncn[nH]3)c3ccccc3c2=O)cc1	none
CCc1cc2c(Nc3ccccc3O)nc(C)nc2s1	none (no result: AHR act)
Nc1c2c(nc3ccc(Br)cc13)N(C1CCCCC1)CC2	AHR act 52 (no result: DAX1 inh-1, hcDAF12 agonist, DAX1 inh-2, hgDAF-12 ag, ssDAF12 agonist)
COc1cccc2cc(-c3nc4ccccc4o3)c(=O)oc12	DAX1 inh-2 4.4, hgDAF-12 ag 11
O=C1CSC(=S)N1N=Cc1c[nH]c2ccc(Br)cc12	none (no result: AHR act)
COc1ccc(Nc2nc(-c3cccs3)cs2)c(OC)c1	AHR act 109, DAX1 inh-2 4.9, ssDAF12 agonist 1.1
CC(/C=N/n1c(-c2cc(C)[nH]n2)n[nH]c1=S)=C\c1ccccc1	AHR act 77.6
CC(C)SCC(=O)Nc1ncc2c(n1)-c1ccccc1CC2	none
O=C(NC1CCCCC1)/C(=N\O)c1ccccn1	none
COc1ccccc1OCCNC(=O)c1c(-c2ccccc2Cl)noc1C	none
COc1ccc([C@@H]2CC=C(C(=O)O)[C@H](c3ccc(F)cc3)N2S(=O)(=O)c2ccc(C)cc2)cc1OC	none
Cc1ccc(-c2nc3c4ccccc4ccn3c2Cc2cccc(Cl)c2)cc1	none (no result: AHR act, DAX1 inh-2)
Cc1ccc(C)c(N(CC(=O)Nc2ccc(-c3nc4ccc(C)cc4s3)cc2)S(C)(=O)=O)c1	ssDAF12 agonist 1.6
CCCCCCCC(=O)O	DAX1 inh-2 4.7
C/C(=N\Nc1ccc(F)cc1F)c1ccc(Br)s1	AHR act 54.4
S=c1[nH]cc2cnccn12	none (no result: AHR act)
O=C(Nc1cc(Br)ccc1O)c1cnn2c(C(F)F)cc(C3CC3)nc12	none
CCn1c(=O)n(CC(=O)Nc2cc(OC)ccc2OC)c(=O)c2ccccc21	none
Clc1cccc(Cc2c(-c3cccc(Br)c3)nc3ccc(Cl)cn23)c1	none (no result: AHR act, DAX1 inh-2)
O=c1c2[nH]c3ccccc3c2nc2n1CCCS2	AHR act 65.8 (no result: DAX1 inh-2)
CCOC(=O)Nc1nnc(/C=C/c2ccc(OC)cc2)s1	AHR act 74
CCOc1ccc(/C=N/OCC(=O)Nc2ccc3c(c2)OCO3)cc1	none
O=S1(=O)N[C@@H](Cc2ccccc2)COc2cccc(N3CCC[C@H]3CO)c21	DAX1 inh-1 4.1 (no result: AHR act, DAX1 inh-2)
CSCC[C@H](NC(=O)c1cc([N+](=O)[O-])ccc1Cl)c1nc2ccccc2[nH]1	hcDAF12 agonist 5.9
CCc1cc2c(Nc3ccc(O)cc3)nc(C)nc2s1	AHR act 79
COc1cccc(-c2ccc(SCc3ccccn3)nn2)c1	hgDAF-12 ag 12
Cc1cc(C)c(NC(=O)COc2nncc3ccccc23)c(C)c1	ssDAF12 agonist 1.6
